The values that follow come from PubChem BioAssay (NCATS).

A short description of experiment [1]: qHTS to identify inhibitors of the type 1 interferon - major histocompatibility complex class I in skeletal muscle: primary screen against the NCATS Pharmaceutical Collection (AID 1347407).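 Also: luminescence of HiBiT knocked into endogenous HLA-B as interferon-induced MHC class I level.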 Also: potency is read from the fitted curve at half-maximal effect. The method, boiled down: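 A qHTS format is used: 8-point, 1:5 compound series with 46 uM top final concentration, applied alongside 4 ng/ml IFN-beta to HLA-B*08:01-HiBiT knock-in myoblasts. Luminescence is measured after 24 h treatment.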

The nature of experiment [2]: qHTS to identify inhibitors of the type 1 interferon - major histocompatibility complex class I in skeletal muscle: primary screen against the NCATS Mechanism Interrogation Plate v5.0 (MIPE) Libary (AID 1347411). Also: nearly all actives have a fitted effect of over 65% in size. Also: potency is read from the fitted curve at half-maximal effect. In a few lines: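 Immortalized human C25cl48 myoblasts with HiBit knocked into endogenous HLA-B*08:01 were stimulated with 4.0 ng/ml IFN-beta and exposed to compounds (11-point 1:3 titration, top 46 uM final) for 24 hrs at 37 C; HiBiT lytic luminescence measured.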

Experiment [3] deals with Protein phosphatase 1D (Homo sapiens) (UniProt O15297). Nature of the experiment: RapidFire Mass Spectrometry qHTS Assay for Modulators of WT P53-Induced Phosphatase 1 (WIP1) (AID 1347424).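 Also: amount of dephosphorylated VEPPL-S-QETFS peptide product formed by WIP1; series mostly up to about 63 µM.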 The method, boiled down:
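WIP1 (10 nM final) was preincubated 1 h at room temperature with compounds in Tris-HCl pH 7.5, 30 mM MgCl2, TCEP, EGTA, BSA; 2 uM VEPPL-pS-QETFS phosphopeptide was added for 5 min, quenched with formic acid, and dephosphorylated product quantified by RapidFire MS.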

Experiment [4] shares this target. Nature of the experiment: Rhodamine-PBP qHTS Assay for Modulators of WT P53-Induced Phosphatase 1 (WIP1) (AID 1347425). In a few lines:
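WIP1 (5 nM final) was preincubated with compound for 1 hour at room temperature. It then dephosphorylated 10 uM VEPPL-pS-QETFS peptide in Tris-HCl pH 7.5 with 30 mM MgCl2. Released Pi was detected by 10 uM Rh-PBP fluorescence (ex 525/em 598 nm) read at 1-min intervals for 11 min, as delta f1 - f0.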

Experiment [5] can be described thus: Primary qHTS for inhibitors of La Crosse Virus (LACV) - induced cell death in SH-SY5Y cells (AID 1508616). Also: potency is read from the fitted curve at half-maximal effect. In a few lines:
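Luminescent ATP readout (ATPLite 1step, 5 min room temperature) measured rescue from LACV-induced death after 6 days of infection at 0.01 MOI; normalized to infected DMSO wells and uninfected DMSO wells.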

The target in experiment [6] is Calcium and integrin-binding protein 1 (Homo sapiens) (UniProt Q99828). Nature of the experiment: Primary qHTS for Identification of Calcium Integrin Binding Protein 1 (CIB1) Competitor (AID 1508620).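 Also: GST tagged CIB1 binding a fluorescein labelled alphaIIb integrin peptide tracer; top concentration of the series differs between compounds.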 The method, boiled down:
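Fluorescence polarization competition: CIB1-GST (1 uM final) preincubated with compound 15 min at room temperature, then FITC-labeled alphaIIb peptide (100 nM final) added for another 15 min. Polarization read at Ex 480/Em 540.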

Records with an inconclusive call do not appear. Unmarked numbers belong to inactive results. Activity calls are given as the source filed them. Calls follow the shape of the dose curve; as a rule, active = well fitted curve in the direction sought with a large enough effect; inconclusive = small, poorly fitted or top-dose-only effect, or another doubt; inactive = no such curve, though single readings can be large; an effect the other way counts as inactive or inconclusive.

Calcium and integrin-binding protein 1 (Homo sapiens), sequence (Q99828 whole entry, looked up): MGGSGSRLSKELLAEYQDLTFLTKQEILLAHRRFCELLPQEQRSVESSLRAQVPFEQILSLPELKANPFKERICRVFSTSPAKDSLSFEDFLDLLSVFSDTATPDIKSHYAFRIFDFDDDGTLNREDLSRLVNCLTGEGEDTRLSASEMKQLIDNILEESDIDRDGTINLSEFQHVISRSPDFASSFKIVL
Protein phosphatase 1D (Homo sapiens), sequence (O15297 whole entry, looked up): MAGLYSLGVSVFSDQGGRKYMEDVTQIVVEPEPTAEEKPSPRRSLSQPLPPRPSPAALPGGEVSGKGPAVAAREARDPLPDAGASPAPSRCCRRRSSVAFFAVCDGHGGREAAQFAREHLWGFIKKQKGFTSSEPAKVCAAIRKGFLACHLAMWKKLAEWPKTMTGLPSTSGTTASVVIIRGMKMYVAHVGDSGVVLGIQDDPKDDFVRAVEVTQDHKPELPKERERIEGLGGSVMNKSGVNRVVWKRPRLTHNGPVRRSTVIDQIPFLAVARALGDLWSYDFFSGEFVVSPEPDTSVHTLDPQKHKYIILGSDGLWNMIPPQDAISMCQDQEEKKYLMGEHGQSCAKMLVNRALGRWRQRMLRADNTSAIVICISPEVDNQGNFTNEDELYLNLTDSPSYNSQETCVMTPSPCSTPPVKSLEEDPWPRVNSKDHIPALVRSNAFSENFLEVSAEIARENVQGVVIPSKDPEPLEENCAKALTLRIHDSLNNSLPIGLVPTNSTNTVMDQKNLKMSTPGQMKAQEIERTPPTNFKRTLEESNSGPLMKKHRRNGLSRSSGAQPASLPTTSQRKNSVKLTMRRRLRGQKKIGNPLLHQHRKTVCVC

Take `Cc1oc(=O)oc1CN1CCN(c2cc3c(cc2F)c(=O)c(C(=O)O)c2n3C(C)S2)CC1` (stereo not given): the Potency result in experiment [1], in experiment [2] and in experiment [5] was “inactive” throughout. The compound was called inactive in experiment [3], in experiment [4] and in experiment [6].

As for `CCC(=O)O[C@]1(C(=O)CCl)[C@@H](C)C[C@H]2[C@@H]3CCC4=CC(=O)C=C[C@]4(C)[C@@]3(F)[C@@H](O)C[C@@]21C`, the Potency entry in experiment [1], in experiment [2] and in experiment [5] was “inactive” throughout. In addition, the result in experiment [3], in experiment [4] and in experiment [6] was inactive.

Regarding `CC(C)(C#N)c1cc(Cn2cncn2)cc(C(C)(C)C#N)c1`, the Potency result in experiment [1], in experiment [2] and in experiment [5] was “inactive” each time. In addition, the compound was classed as inactive in experiment [3], in experiment [4] and in experiment [6].

`CC(C)C[C@H](NC(=O)[C@H](CCc1ccccc1)NC(=O)CN1CCOCC1)C(=O)N[C@@H](Cc1ccccc1)C(=O)N[C@@H](CC(C)C)C(=O)[C@@]1(C)CO1`: the Potency was 93.8 nM (active) in experiment [1], 26.2 nM (active) in experiment [2] and 355 nM (active) in experiment [5]. Moreover, the compound was called inactive in experiment [3] and in experiment [4].

Turning to `O=C(O)c1cc(=O)[nH]c(=O)[nH]1`, the Potency entry in experiment [1], in experiment [2] and in experiment [5] was “inactive” each time. Also, the call in experiment [3] and in experiment [4] was inactive.

On to `CC(C)OC(=O)C(C(=O)OC(C)C)=C1SC=CS1`, for which the Potency entry in experiment [1], in experiment [2] and in experiment [5] was “inactive” each time. The call in experiment [3], in experiment [4] and in experiment [6] was inactive.

Consider `CC(C(=O)O)c1ccc2c(c1)CC(=O)c1ccccc1S2` (stereo not given), for which the Potency result in experiment [1], in experiment [2] and in experiment [5] was “inactive” each time. In addition, the call in experiment [3], in experiment [4] and in experiment [6] was inactive.

In the case of `COC(c1ccccc1)(c1ccccc1)[C@H](Oc1nc(C)cc(C)n1)C(=O)O`, the Potency result in experiment [1], in experiment [2] and in experiment [5] was “inactive” throughout. The compound was called inactive in experiment [3] and in experiment [4].

Regarding `NNC(=O)c1ccncc1`, the Potency result in experiment [1], in experiment [2] and in experiment [5] was “inactive” throughout. The compound was called inactive in experiment [3] and in experiment [4].

Take `CCc1cc(C(N)=S)ccn1`: the Potency entry in experiment [1], in experiment [2] and in experiment [5] was “inactive” in each case. Moreover, the result in experiment [3] and in experiment [4] was inactive.

Regarding `Cc1nnc(C(=O)NC(C)(C)c2nc(C(=O)NCc3ccc(F)cc3)c(O)c(=O)n2C)o1`, the Potency entry in experiment [1], in experiment [2] and in experiment [5] was “inactive” in each case. Further, the compound was called inactive in experiment [3], in experiment [4] and in experiment [6].

Turning to `Nc1nc(N)nc(-c2cc(Cl)ccc2Cl)n1`, the Potency result in experiment [1], in experiment [2] and in experiment [5] was “inactive” in each case. The compound was classed as inactive in experiment [3], in experiment [4] and in experiment [6].

As to `O=c1oc2c(O)c(O)cc3c(=O)oc4c(O)c(O)cc1c4c23`, the Potency entry in experiment [1], in experiment [2] and in experiment [5] was “inactive” each time. The compound was classed as inactive in experiment [3], in experiment [4] and in experiment [6].

Turning to `CCCCCCNC(=O)n1cc(F)c(=O)[nH]c1=O`, the Potency result in experiment [1], in experiment [2] and in experiment [5] was “inactive” each time. Moreover, the outcome in experiment [3], in experiment [4] and in experiment [6] was inactive.

`CC[C@H](NC(C)C)[C@H](O)c1ccc(O)c2[nH]c(=O)ccc12`: the Potency entry in experiment [1], in experiment [2] and in experiment [5] was “inactive” throughout. Also, the result in experiment [3], in experiment [4] and in experiment [6] was inactive.

As for `Cn1nnc2c(C(N)=O)ncn2c1=O`, the Potency result in experiment [1], in experiment [2] and in experiment [5] was “inactive” each time. Also, the outcome in experiment [3], in experiment [4] and in experiment [6] was inactive.

With `CN(C)CCc1c[nH]c2ccc(CS(=O)(=O)N3CCCC3)cc12`, the Potency result in experiment [1], in experiment [2] and in experiment [5] was “inactive” throughout. In addition, the compound was called inactive in experiment [3] and in experiment [4].

As to `CCCCOc1ccc(CC(=O)NO)cc1`, the Potency result in experiment [1], in experiment [2] and in experiment [5] was “inactive” each time. The compound was classed as inactive in experiment [3], in experiment [4] and in experiment [6].

Regarding `O=C(NCC1CN(c2ccc(N3CCOCC3=O)cc2)C(=O)O1)c1ccc(Cl)s1` (stereo not given), the Potency entry in experiment [1], in experiment [2] and in experiment [5] was “inactive” each time. Moreover, the result in experiment [3], in experiment [4] and in experiment [6] was inactive.

With `CC1=NN(c2ccccc2)C(=O)C1`, the Potency result in experiment [1], in experiment [2] and in experiment [5] was “inactive” throughout. Also, the result in experiment [3] and in experiment [4] was inactive.

In the case of `COCCCOc1cc(C[C@@H](C[C@H](N)[C@@H](O)C[C@H](C(=O)NCC(C)(C)C(N)=O)C(C)C)C(C)C)ccc1OC`, the Potency result in experiment [1], in experiment [2] and in experiment [5] was “inactive” throughout. Also, the result in experiment [3], in experiment [4] and in experiment [6] was inactive.

For `CC1=CC(=O)c2ccccc2C1=O`, the Potency result in experiment [1] and in experiment [5] was “inactive” throughout. For the same compound, the call in experiment [3] and in experiment [4] was inactive.

Turning to `C[C@@H](CN1CC(=O)NC(=O)C1)N1CC(=O)NC(=O)C1`, the Potency entry in experiment [1] and in experiment [2] was “inactive” in each case. Moreover, the compound was called inactive in experiment [3], in experiment [4] and in experiment [6].

In the case of `COc1cccc(N(C)C(=S)Oc2ccc3c(c2)CCCC3)n1`, the Potency entry in experiment [1] and in experiment [5] was “inactive” throughout. Moreover, the compound was classed as inactive in experiment [3] and in experiment [4].

Consider `C[C@@H](NCCCc1cccc(C(F)(F)F)c1)c1cccc2ccccc12`, for which the Potency in experiment [1] was 26400 nM (active). The call in experiment [3], in experiment [4] and in experiment [6] was inactive. The Potency result in experiment [5] was “inactive”.

`CN1CCN(c2c(F)cc3c(=O)c(C(=O)O)cn4c3c2OCN4C)CC1`: the Potency result in experiment [1] and in experiment [5] was “inactive” in each case. Moreover, the compound was called inactive in experiment [3], in experiment [4] and in experiment [6].

Regarding `CC(C)OC(=O)OCOP(=O)(CO[C@H](C)Cn1cnc2c(N)ncnc21)OCOC(=O)OC(C)C`, the Potency result in experiment [1] and in experiment [5] was “inactive” each time. Moreover, the call in experiment [3], in experiment [4] and in experiment [6] was inactive.

For the compound `Nc1ccc(S(=O)(=O)Nc2ccccn2)cc1`, the Potency result in experiment [1] and in experiment [5] was “inactive” in each case. Further, the outcome in experiment [3] and in experiment [4] was inactive.

For the compound `COc1cc([C@@H]2c3cc4c(cc3[C@H](O)[C@H]3COC(=O)[C@H]23)OCO4)cc(OC)c1OC`, the Potency result in experiment [1] and in experiment [5] was “inactive” each time. Further, the result in experiment [3] and in experiment [4] was inactive.

Turning to `O=NN(CCCl)C(=O)NC1CCCCC1`, the Potency result in experiment [1], in experiment [2] and in experiment [5] was “inactive” in each case. The call in experiment [4] and in experiment [6] was inactive.

Consider `CS(=O)(=O)c1ccc([C@@H](O)[C@@H](CO)NC(=O)C(Cl)Cl)cc1`, for which the Potency entry in experiment [1] and in experiment [5] was “inactive” in each case. Moreover, the call in experiment [3], in experiment [4] and in experiment [6] was inactive.

On to `COc1ccc2cc3[n+](cc2c1OC)CCc1cc2c(cc1-3)OCO2`, for which the Potency entry in experiment [1] and in experiment [5] was “inactive” throughout. Further, the compound was classed as inactive in experiment [3] and in experiment [4].

As for `O=C(O)CSCC(=O)NC1CCSC1=O` (stereo not given), the Potency result in experiment [1], in experiment [2] and in experiment [5] was “inactive” each time. The outcome in experiment [3], in experiment [4] and in experiment [6] was inactive.
